The target in assay [1] is human Phosphodiesterase 10 (PDE10), PDE10A (gene 10846) (UniProt Q9Y233). Briefly: NVS_ENZ_hPDE10: NovaScreen (NVS) Enzymatic Assay for human Phosphodiesterase 10 (PDE10) (AID 2283195). The procedure, abridged:
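PDE10A, cell-free; 1 h incubation; fluorescence intensity + electrophoretic mobility shift separating substrate/product; DMSO = baseline; 25 uM duplicate primary, CRC up to 50 uM.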

The target of assay [2] is human Phosphoinositide 3-kinase alpha (PI3Ka), PIK3CA (gene 5290) (UniProt P42336). Briefly: NVS_ENZ_hPI3Ka: NovaScreen (NVS) Enzymatic Assay for human Phosphoinositide 3-kinase alpha (PI3Ka) (AID 2283196). The procedure, abridged:
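Enzyme activity as fluorescence after mobility-shift separation of substrate and product, 1 h reaction, recombinant human PI3Kα; concentration-response to 50 uM max for chemicals passing a 25 uM duplicate screen.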

Assay [3] has as its target human Protein Phosphatase, Mg2+/Mn2+ Dependent 1A (PPM1A), PPM1A (gene 5494) (UniProt P35813). Briefly: NVS_ENZ_hPPM1A: NovaScreen (NVS) Enzymatic Assay for human Protein Phosphatase, Mg2+/Mn2+ Dependent 1A (PPM1A) (AID 2283198). In short, it runs like this:
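Cell-free recombinant PPM1A phosphatase assay with fluorescent substrate, read 1 h after dosing by electrophoretic mobility shift. Chemicals screened in duplicate at 25 uM, then in concentration-response up to 50 uM; loss of activity versus DMSO.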

Assay [4] deals with human Mitogen- and Stress-activated Protein Kinase-1 (Msk1), RPS6KA5 (gene 9252) (UniProt O75582). Briefly: NVS_ENZ_hMsk1: NovaScreen (NVS) Enzymatic Assay for human Mitogen- and Stress-activated Protein Kinase-1 (Msk1) (AID 2283187). In short, it runs like this: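 Recombinant kinase with fluorescent substrate; product separated by electrophoretic mobility shift, read 1 h after dosing. Screened in duplicate at 25 uM; hits (e.g. ≥30% inhibition) tested in concentration–response up to 50 uM. DMSO baseline.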

Assay [5] concerns the target human Phosphodiesterase 4A1 (PDE4A1), PDE4A (gene 5141) (UniProt P27815). The assay is described as follows: NVS_ENZ_hPDE4A1: NovaScreen (NVS) Enzymatic Assay for human Phosphodiesterase 4A1 (PDE4A1) (AID 2283191). How it is done: NVS_ENZ_hPDE4A1 is a biochemical, single-readout assay that uses extracted gene-proteins in a cell-free assay. Measurements were taken 1 hour after chemical dosing in a 384-well plate.NVS_ENZ_hPDE4A1 is one of one assay component(s) measured or calculated from the NVS_ENZ_hPDE4A1 assay. It is designed to make measurements of enzyme activity, a form of enzyme reporter, as detected with fluorescence intensity signals by Fluorescence and electrophoretic mobility shift technology.Data from the assay component NVS_ENZ_hPDE4A1 was analyzed into 1 assay endpoint. This assay endpoint, NVS_ENZ_hPDE4A1, was analyzed in the positive analysis fitting direction relative to DMSO as the negative control and baseline of activity. Using a type of enzyme reporter, loss-of-signal activity can be used to understand changes in the enzymatic activity as they relate to the gene PDE4A. Furthermore, this assay endpoint can be referred to as a primary readout, because this assay has produced multiple assay endpoints where this one serves a enzymatic activity function. To generalize the intended target to other relatable targets, this assay endpoint is annotated to the esterase intended target family, where the subfamily is phosphodiesterase.
Binding assays used specific radioligands (tritiated, iodinated) with non-radioactive competitive displacement ligands in agonist or antagonist protocols (as indicated) and various reference compounds and inhibitors to titrate specific binding to receptors and transporters. Most enzyme assays (CYPs, kinases, phosphatases, proteases, HDACs) used recombinant protein and specific substrates (fluorescence mostly, some colorimetric and radioactive) and inhibitors, followed by a biochemical separation of substrate and product. All assays for the biochemical HTS were initially run in duplicate at a single concentration (10 uM for CYP450 assays and 25 uM for all others). Assay-chemical combinations meeting a pre-defined threshold (e.g., 30% inhibition and other criteria defined below) were then run in singleton concentration-response format with maximum concentration of 20 uM for CYPs and 50 uM for all others. Each assay was run with positive and negative controls, and concurrent controls on every plate. The follow-up (secondary) screen tested active chemical-pairs in concentration series, as well as a few additional assays not tested in the primary screen, some selected negative inactives, and several cases re-run in the concentration series for confirmatory purposes.

Assay [6] concerns the target human Matrix Metalloproteinase-9 (MMP9), MMP9 (gene 4318) (UniProt P14780). The assay is described as follows: NVS_ENZ_hMMP9: NovaScreen (NVS) Enzymatic Assay for human Matrix Metalloproteinase-9 (MMP9) (AID 2283190).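 Also: cell-free recombinant MMP9 protease activity read by fluorescent substrate signal; active means inhibition seen as loss of fluorescence signal versus DMSO.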 In short, it runs like this:
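Cell-free fluorescence-intensity enzyme activity assay using extracted protein, read 1 h after dosing. Loss of signal versus DMSO baseline indicates inhibition; primary screen in duplicate at 25 uM, actives followed up in concentration series.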

For assay [7], the target named is Tyrosine-protein phosphatase non-receptor type 11 (Homo sapiens) (UniProt Q06124). Briefly: NVS_ENZ_hPTPN11: NovaScreen (NVS) Enzymatic Assay for human Protein Tyrosine Phosphatase Non-receptor Type 11 (PTPN11) (AID 2283202). In short, it runs like this: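 Recombinant human PTPN11 activity on a fluorescent substrate, with substrate/product separated by electrophoretic mobility shift; read 0.5 h after dosing, loss of signal vs DMSO. Duplicate 25 uM screen, then concentration-response up to 50 uM.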

Assay [8] addresses cAMP-dependent protein kinase catalytic subunit alpha (Homo sapiens) (UniProt P17612). The assay is described as follows: NVS_ENZ_hPKA: NovaScreen (NVS) Enzymatic Assay for human Protein Kinase A (PKA) (AID 2283192). The procedure, abridged: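 Recombinant human PKA with specific fluorescent substrate, product separated by electrophoretic mobility shift, read 1 h after dosing. Primary screen at 25 uM in duplicate; actives then run in concentration-response up to 50 uM, activity relative to DMSO.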

Assay [9] deals with Serine/threonine-protein phosphatase PP1-alpha catalytic subunit (Homo sapiens) (UniProt P62136). The assay is described as follows: NVS_ENZ_hPPP1CA: NovaScreen (NVS) Enzymatic Assay for human Protein Phosphatase 1 Aatalytic subunit Alpha (PPP1CA) (AID 2283200). The procedure, abridged:
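Recombinant enzyme activity read by fluorescence with electrophoretic mobility shift separating substrate from product, 1.33 h after dosing; loss of signal vs DMSO baseline. Primary screen in duplicate at 25 uM; actives retested in concentration-response up to 50 uM.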

For assay [10], the target named is human Protein Tyrosine Phosphatase Non-receptor Type 1 (PTPN1), PTPN1 (gene 5770) (UniProt P18031). The assay is described as follows: NVS_ENZ_hPTPN1: NovaScreen (NVS) Enzymatic Assay for human Protein Tyrosine Phosphatase Non-receptor Type 1 (PTPN1) (AID 2283201). In short, it runs like this:
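Cell-free fluorogenic-substrate activity assay on recombinant enzyme, read 1.33 h after dosing by fluorescence and electrophoretic mobility shift; loss of signal vs DMSO baseline. Primary screen in duplicate at 25 uM, hits then run in concentration-response up to 50 uM.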

SMILES strings stand for the structures. Results filed as inconclusive are left out. Calls of active or inactive are those of the source. The calls were made as follows: active = hit-call score of the fitted dose curve at least 0.9, where 1 is the maximum; inconclusive = response in the unintended direction; inactive = score below 0.9.

human Matrix Metalloproteinase-9 (MMP9), MMP9 (gene 4318), sequence (P14780 whole entry, looked up): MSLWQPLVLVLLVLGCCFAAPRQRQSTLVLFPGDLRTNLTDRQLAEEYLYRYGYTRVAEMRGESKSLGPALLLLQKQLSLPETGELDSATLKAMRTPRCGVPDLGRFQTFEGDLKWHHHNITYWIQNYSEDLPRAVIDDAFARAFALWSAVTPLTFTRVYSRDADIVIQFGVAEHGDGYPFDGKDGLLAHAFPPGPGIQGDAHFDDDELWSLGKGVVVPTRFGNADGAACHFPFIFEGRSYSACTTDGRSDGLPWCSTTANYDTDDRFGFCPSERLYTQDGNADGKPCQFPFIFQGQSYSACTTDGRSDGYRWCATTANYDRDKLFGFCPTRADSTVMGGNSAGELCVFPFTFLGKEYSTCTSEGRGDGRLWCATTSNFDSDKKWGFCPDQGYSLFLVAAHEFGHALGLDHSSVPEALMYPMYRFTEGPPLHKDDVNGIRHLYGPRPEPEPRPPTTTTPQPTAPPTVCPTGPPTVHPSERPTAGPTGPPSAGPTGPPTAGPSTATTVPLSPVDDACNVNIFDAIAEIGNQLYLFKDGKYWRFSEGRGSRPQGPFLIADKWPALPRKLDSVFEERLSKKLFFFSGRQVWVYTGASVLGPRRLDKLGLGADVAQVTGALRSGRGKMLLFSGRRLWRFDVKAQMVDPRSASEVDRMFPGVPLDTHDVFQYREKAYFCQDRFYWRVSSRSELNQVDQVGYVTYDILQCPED
human Protein Phosphatase, Mg2+/Mn2+ Dependent 1A (PPM1A), PPM1A (gene 5494), sequence (P35813 whole entry, looked up): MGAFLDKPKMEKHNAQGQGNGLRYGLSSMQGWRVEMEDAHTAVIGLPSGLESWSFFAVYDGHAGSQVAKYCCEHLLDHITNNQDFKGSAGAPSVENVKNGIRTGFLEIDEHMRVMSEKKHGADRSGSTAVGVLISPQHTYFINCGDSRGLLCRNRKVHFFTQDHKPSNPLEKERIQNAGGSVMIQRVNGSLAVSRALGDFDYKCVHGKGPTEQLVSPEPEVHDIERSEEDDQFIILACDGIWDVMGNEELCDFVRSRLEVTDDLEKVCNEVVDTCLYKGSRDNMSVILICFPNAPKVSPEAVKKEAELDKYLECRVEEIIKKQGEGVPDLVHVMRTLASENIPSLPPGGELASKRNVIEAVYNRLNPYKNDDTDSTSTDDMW
human Mitogen- and Stress-activated Protein Kinase-1 (Msk1), RPS6KA5 (gene 9252), sequence (O75582 whole entry, looked up): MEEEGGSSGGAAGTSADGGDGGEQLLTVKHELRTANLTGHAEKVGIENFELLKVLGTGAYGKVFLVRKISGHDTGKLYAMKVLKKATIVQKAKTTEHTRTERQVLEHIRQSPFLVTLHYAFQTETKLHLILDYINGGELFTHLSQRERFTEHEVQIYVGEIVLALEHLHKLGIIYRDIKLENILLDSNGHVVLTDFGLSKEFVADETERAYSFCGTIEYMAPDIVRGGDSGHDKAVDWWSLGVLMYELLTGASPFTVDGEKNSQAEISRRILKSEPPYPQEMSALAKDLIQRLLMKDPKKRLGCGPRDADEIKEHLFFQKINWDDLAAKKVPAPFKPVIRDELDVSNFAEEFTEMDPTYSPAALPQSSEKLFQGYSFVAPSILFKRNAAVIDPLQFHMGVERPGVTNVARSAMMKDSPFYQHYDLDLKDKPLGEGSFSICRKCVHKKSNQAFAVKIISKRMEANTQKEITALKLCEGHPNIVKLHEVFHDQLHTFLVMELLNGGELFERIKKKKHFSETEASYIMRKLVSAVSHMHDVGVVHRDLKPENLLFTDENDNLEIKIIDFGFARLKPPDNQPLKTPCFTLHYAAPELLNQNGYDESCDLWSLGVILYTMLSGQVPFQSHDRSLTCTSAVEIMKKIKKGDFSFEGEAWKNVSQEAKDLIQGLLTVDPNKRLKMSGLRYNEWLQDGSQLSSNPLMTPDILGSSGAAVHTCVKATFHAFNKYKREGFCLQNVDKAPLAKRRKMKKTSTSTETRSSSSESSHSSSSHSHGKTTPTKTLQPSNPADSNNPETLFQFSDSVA
Serine/threonine-protein phosphatase PP1-alpha catalytic subunit (Homo sapiens), sequence (P62136 whole entry, looked up): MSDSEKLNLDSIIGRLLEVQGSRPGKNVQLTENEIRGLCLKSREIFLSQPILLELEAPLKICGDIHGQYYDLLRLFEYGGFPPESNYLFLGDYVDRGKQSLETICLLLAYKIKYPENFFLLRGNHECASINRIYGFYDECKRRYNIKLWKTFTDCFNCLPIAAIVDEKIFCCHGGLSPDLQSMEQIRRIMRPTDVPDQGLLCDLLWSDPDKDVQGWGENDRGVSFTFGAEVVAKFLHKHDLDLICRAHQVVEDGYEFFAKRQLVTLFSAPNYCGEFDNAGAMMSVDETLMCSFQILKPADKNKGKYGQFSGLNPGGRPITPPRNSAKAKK
human Phosphoinositide 3-kinase alpha (PI3Ka), PIK3CA (gene 5290), sequence (P42336 whole entry, looked up): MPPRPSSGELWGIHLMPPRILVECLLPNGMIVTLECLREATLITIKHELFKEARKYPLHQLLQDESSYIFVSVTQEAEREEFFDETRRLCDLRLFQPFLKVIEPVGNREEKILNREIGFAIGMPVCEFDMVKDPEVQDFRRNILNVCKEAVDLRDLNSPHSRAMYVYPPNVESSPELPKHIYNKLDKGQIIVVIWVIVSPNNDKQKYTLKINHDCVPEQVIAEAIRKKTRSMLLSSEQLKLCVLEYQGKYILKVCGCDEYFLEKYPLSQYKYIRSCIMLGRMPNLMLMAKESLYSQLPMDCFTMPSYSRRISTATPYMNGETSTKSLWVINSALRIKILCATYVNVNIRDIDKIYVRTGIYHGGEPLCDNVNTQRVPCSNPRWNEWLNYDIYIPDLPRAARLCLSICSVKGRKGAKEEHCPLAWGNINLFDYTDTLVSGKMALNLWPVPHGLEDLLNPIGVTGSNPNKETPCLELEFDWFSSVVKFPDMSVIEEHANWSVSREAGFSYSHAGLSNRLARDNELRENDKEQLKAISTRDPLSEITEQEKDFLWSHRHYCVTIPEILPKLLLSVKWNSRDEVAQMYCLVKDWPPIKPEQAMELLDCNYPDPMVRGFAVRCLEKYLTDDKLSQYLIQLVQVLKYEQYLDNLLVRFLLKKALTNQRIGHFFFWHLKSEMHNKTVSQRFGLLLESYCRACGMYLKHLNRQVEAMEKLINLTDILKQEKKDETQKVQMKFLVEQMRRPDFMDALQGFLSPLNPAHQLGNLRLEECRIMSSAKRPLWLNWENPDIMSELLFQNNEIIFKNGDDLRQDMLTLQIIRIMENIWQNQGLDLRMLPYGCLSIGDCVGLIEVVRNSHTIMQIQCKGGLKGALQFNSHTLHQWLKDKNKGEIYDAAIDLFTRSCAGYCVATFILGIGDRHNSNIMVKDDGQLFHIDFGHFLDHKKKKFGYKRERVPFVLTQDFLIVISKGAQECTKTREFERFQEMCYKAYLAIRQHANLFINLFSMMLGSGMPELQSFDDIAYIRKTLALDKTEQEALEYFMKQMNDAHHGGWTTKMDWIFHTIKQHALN
human Phosphodiesterase 10 (PDE10), PDE10A (gene 10846), sequence (Q9Y233 whole entry, looked up): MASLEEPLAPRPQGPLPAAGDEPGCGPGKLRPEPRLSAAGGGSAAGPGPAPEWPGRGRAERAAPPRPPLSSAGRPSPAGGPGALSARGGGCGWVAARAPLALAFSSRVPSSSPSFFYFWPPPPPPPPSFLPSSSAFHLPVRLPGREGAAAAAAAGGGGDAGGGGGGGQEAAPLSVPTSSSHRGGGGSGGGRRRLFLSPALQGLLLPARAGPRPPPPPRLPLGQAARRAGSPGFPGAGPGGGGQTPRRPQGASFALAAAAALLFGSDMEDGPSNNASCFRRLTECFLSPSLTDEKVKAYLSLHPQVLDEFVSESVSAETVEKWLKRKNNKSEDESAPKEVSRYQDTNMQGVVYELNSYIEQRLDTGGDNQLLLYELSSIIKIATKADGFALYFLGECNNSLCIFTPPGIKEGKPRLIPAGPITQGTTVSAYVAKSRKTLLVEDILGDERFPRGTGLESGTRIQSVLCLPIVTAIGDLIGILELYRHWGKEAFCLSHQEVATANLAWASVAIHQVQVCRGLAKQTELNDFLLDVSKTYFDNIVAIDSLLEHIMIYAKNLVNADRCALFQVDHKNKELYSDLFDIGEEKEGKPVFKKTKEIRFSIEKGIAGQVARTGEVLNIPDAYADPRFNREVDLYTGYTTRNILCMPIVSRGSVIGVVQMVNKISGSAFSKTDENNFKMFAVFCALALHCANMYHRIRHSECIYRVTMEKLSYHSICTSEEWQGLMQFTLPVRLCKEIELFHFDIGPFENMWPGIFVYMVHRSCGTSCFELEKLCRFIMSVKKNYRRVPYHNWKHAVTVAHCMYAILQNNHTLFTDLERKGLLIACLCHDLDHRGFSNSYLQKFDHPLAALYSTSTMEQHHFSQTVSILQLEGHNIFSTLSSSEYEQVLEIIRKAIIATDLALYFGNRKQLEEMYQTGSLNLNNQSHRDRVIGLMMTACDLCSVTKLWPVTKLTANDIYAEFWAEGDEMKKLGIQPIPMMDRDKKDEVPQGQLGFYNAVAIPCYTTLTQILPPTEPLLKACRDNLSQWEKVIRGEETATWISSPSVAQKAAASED
Tyrosine-protein phosphatase non-receptor type 11 (Homo sapiens), sequence (Q06124 whole entry, looked up): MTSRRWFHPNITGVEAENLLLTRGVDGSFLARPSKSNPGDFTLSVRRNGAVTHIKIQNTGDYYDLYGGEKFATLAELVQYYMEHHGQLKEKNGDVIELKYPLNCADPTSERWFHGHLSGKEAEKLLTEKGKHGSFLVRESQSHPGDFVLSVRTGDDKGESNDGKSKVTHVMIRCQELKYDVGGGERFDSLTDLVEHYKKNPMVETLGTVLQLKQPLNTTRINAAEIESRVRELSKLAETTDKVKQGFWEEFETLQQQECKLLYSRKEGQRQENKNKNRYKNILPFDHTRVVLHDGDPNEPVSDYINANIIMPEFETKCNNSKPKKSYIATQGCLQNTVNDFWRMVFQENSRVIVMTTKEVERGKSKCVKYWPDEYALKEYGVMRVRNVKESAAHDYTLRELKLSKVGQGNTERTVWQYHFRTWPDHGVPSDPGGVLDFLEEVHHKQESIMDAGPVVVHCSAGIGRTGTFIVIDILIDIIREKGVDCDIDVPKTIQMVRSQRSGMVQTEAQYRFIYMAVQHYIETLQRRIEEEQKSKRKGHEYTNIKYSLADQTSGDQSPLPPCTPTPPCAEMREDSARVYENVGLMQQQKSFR

As usually defined, the AC50 is the midpoint of the concentration-response curve, whichever way the signal moves. For the molecule `Cc1nc(-c2ccc3c(c2)CCN(CCC2CCC(NC(=O)/C=C/c4ccc(F)cc4)CC2)CC3)no1` (stereo not given), the half-maximal activity concentration (AC50) in assay [1] was 3.71 µM (active). In addition, the call in assay [2] was inactive. For `Oc1ccc2c(c1)OC[C@@H](N1CCC(O)(c3ccc(F)cc3)CC1)[C@H]2O`, in assay [3], the outcome was inactive. For the molecule `CC1=C(/C=C/C(C)=C/C=C/C(C)=C/CO)C(C)(C)CCC1`, the call in assay [4] and in [5] was inactive. For the molecule `NS(=O)(=O)c1cc2c(cc1Cl)NCNS2(=O)=O`, the molecule was classed as inactive in [6]. Turning to `O=c1[nH]cc(F)c(=O)[nH]1`, in assay [3], the outcome was inactive. As to `CCNc1cccc(C)c1`, the outcome in assay [6] was inactive. As for `CN[C@H]1CC[C@@H](c2ccc(Cl)c(Cl)c2)c2ccc(S(N)(=O)=O)cc21`, the molecule was classed as inactive in assay [3]. Consider `CCc1c(C(=O)NN2CCCCC2)nn(-c2ccc(Cl)cc2Cl)c1-c1ccc(Br)cc1`, for which the outcome in assay [4], in assay [2] and in assay [7] was inactive. For the molecule `Cc1cc(NC(=O)C(=O)O)cc(C)c1Oc1ccc(O)c2c1CCC2`, the molecule was classed as inactive in [3]. Regarding `Cc1cc(=O)[nH]c(=S)[nH]1`, the call in assay [3] was inactive.

`Nc1ccccc1N`: the molecule was called inactive in [6]. For `CCCCc1ccc2c(n1)[C@@H](c1ccc(OC)cc1C[C@H](C)C(=O)O)[C@H](C(=O)O)[C@H]2c1ccc2c(c1)OCO2`, the outcome in assay [6] was inactive.

With `CCCCCCC(=O)OCC`, the result in [3] was inactive. For `CNC(=O)[C@H]1O[C@@H](n2cnc3c(NCc4cc(Cl)ccc4OCc4cc(C)no4)ncnc32)[C@H](O)[C@@H]1N`, the concentration at half-maximal activity (AC50) in [6] is 8.35 µM (active). Further, the result in assay [8] was inactive. Take `O=C(O)Cc1ccccc1Nc1c(Cl)cccc1Cl`: in [6], the outcome was inactive. In the case of `CCCCN(CCCC)CCCC`, the result in assay [9] was inactive.

Regarding `FC(F)(F)C(F)(F)C(F)(F)C(F)(F)C(F)(F)C(F)(F)CCI`, the outcome in assay [4], in assay [8], in assay [9] and in [10] was inactive.

Values taken from PubChem BioAssay (EPA / NIEHS).
